Ec RNAP inh: E. coli RNAP inhibitors, biochemical; DNA-directed RNA polymerase subunit beta (Escherichia coli (strain K12)), P0A8V2; E. coli RNA polymerase, fluorescence transcription assay; inhibition, %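 (tested at 10 µM)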; hit rate 0.2% among 62,000; in the data active = inhibition above about 20%
Cav3 T inh: Cav3.2 calcium influx blockers – cell-based, Fluo-4 calcium fluorescence, FDSS, MLSMR library, primary screen. Cav3.2-expressing cells; active compounds read low. AID 449739, 2010. Voltage-dependent T-type calcium channel subunit alpha-1H (Homo sapiens), O95180. B-score at 10 µM. hit rate 4% among 100,000;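 active = single-dose well whose peak fluorescence ratio is a statistical outlier from its plate by either plate-standardised score or position-corrected B-score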
CD11b adhes inh: inhibitors of CD11b/CD18 adhesion to fibrinogen, primary screen, K562 cells, luminescence; AID 1497, 2009; inhibition, % at 10 µM; ATPlite luminescence; Mn2+ added to activate the integrin; hit rate 0.54% among 93,000;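 active = primary inhibition of 50% or more at 10 µM, then 40% or more on retest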
Mac1 fbg enh: enhancers of CD11b/CD18 adhesion to fibrinogen, primary screen, K562 cells, luminescence; hit rate 0.07% among 93,000; ATPlite luminescence; activation, % at 10 µM; AID 1499, 2009; Integrin beta-2 (Homo sapiens) + Integrin alpha-M (Homo sapiens), P05107+P11215;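 active = 10 µM primary screen giving 50% or more activity, confirmed by 40% or more on retest at that dose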
PTK2B oligo ant: antagonists of Pyk2 self-association, primary screen, Q293 cells, FERM NanoBiT luminescence, HTS; Protein-tyrosine kinase 2-beta (Homo sapiens), Q14289; active compounds read low; z-score (the deposit names both 25 µM and 10 µM); hit rate 0.83% among 99,000;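 active = Z-score of -3 or lower, scaled per plate to the spread of control and sample wells; inactive = z-score above -3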;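 note: negative z-score means lost luminescence so less FERM oligomerization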
Each line names hits and unclear results; the compound was inactive in the other large screens. An excerpt weighted towards active compounds, which were near 4.2% of everything screened.

O=C(Cn1ncc(Cl)c(Cl)c1=O)N1CCN(S(=O)(=O)c2ccc3ccccc3c2)CC1	none (no result: Ec RNAP inh, Cav3 T inh, PTK2B oligo ant)
CCOc1ncccc1C(=O)OCC(=O)c1cc(C)n(Cc2ccco2)c1C	Cav3 T inh -4.9
Cc1nc(NC(=O)C23CC4CC(CC(C4)C2)C3)sc1Cc1ccc2c(c1)OCO2	none (no result: Ec RNAP inh, Cav3 T inh, PTK2B oligo ant)
Cc1ccc(-c2noc(CN(C(=O)C(c3ccccc3)c3ccccc3)C(C)C)n2)cc1	Cav3 T inh -8.49 (no result: Ec RNAP inh, CD11b adhes inh, Mac1 fbg enh)
CCn1cc(C(=O)O)c(=O)c2cc(F)c(N3CCN(S(=O)(=O)c4ccc(NC(=O)OC)cc4)CC3)cc21	none (no result: Ec RNAP inh, Cav3 T inh, PTK2B oligo ant)
COC(CNC(=O)C1CC(=O)N(CCc2ccccc2)C1)OC (configuration not stated)	none (no result: Ec RNAP inh)
COc1ccc(-n2c(COc3ccc4ccccc4c3)nnc2SCC(=O)NCc2ccco2)cc1	Cav3 T inh -6.4 (no result: Ec RNAP inh)
COc1ccccc1N=CC1=C(O)CC(c2ccccc2)CC1=O (configuration not stated)	none (no result: Ec RNAP inh, Cav3 T inh, PTK2B oligo ant)
NC(=O)/C(=N\OC(=O)c1ccco1)c1nc(-c2ccc(Br)cc2)cs1	none (no result: Ec RNAP inh)
CCCOC(=O)c1ccc(Oc2c(-c3ccc(OC)cc3O)n[nH]c2C)cc1	none
CSc1cccc(NC(=O)CN(Cc2ccc(Cl)cc2)S(C)(=O)=O)c1	Cav3 T inh -3.37 (no result: Ec RNAP inh)
CN(C)c1ccc(CN(C(=O)C2COc3ccccc3O2)C2CCS(=O)(=O)C2)cc1 (configuration not stated)	none
C=C(C)C1(O)OC(=O)C=C1OC (configuration not stated)	none (no result: Ec RNAP inh, CD11b adhes inh, Mac1 fbg enh, PTK2B oligo ant)
O=C1N[C@@H](Cc2cn(S(=O)(=O)c3c(F)c(F)c(F)c(F)c3F)c3ccccc23)C(=O)N[C@H]1Cc1ccccc1	none (no result: Ec RNAP inh, CD11b adhes inh, Mac1 fbg enh, PTK2B oligo ant)
O=C(c1ccccc1)c1cccc(NC(=O)c2ccc(Br)o2)c1	Cav3 T inh -3.7 (no result: Ec RNAP inh)
CCN(CCCNC(=O)CCc1nc(-c2ccc(OC)cc2)no1)c1cccc(C)c1	Cav3 T inh -8.8
CCn1c(CNc2ccccc2Cl)nnc1SCC(=O)OC1CCCCC1	Cav3 T inh -4.48
CC(NC(=O)C12CC3CC(CC(C3)C1)C2)c1ccc2c(c1)OCCO2 (configuration not stated)	Cav3 T inh 3.5 (no result: Ec RNAP inh)
O=C(NCc1cccc(C(F)(F)F)c1)C1CC(c2c(Cl)cccc2Cl)=NO1 (configuration not stated)	none (no result: Ec RNAP inh, PTK2B oligo ant)
CNNCc1ccc(C(=O)NC(C)C)cc1	none (no result: Ec RNAP inh, CD11b adhes inh, Mac1 fbg enh, PTK2B oligo ant)
CCOC(=O)c1cnc(SCc2ccc(C(C)(C)C)cc2)nc1N	Cav3 T inh -7.2 (no result: Ec RNAP inh)
CS(=O)(=O)N(CC(=O)Nc1ccccc1)Cc1ccc(Cl)cc1	none (no result: Ec RNAP inh)
CCCCC(=O)NC(=S)Nc1cccc(NC(=O)c2ccco2)c1	none (no result: Ec RNAP inh, Cav3 T inh, PTK2B oligo ant)
COc1cccc(CNC(=O)C(c2ccc(Cl)cc2)C(C)C)c1 (configuration not stated)	none (no result: Ec RNAP inh, Cav3 T inh, CD11b adhes inh, Mac1 fbg enh)
COc1cc(/C=C(/C#N)c2nc3ccccc3[nH]2)ccc1OCC(=O)Nc1ccccc1C	Mac1 fbg enh 204.0 (no result: Ec RNAP inh)
O=c1c(C(c2ccccc2)c2c(O)sc3ccccc3c2=O)c(O)sc2ccccc12	CD11b adhes inh 91.7 (no result: Ec RNAP inh, Cav3 T inh)
O=S(=O)(Nc1ccc(-c2nc3ccccc3o2)cc1)c1ccccc1	PTK2B oligo ant -3.45
CN(c1ccccc1)C(c1ccc(F)cc1)c1nnnn1C1CCCC1 (configuration not stated)	Cav3 T inh -7.5
Cc1ccccc1C(=O)Oc1cccc(Nc2ncnc3ccccc23)c1	Cav3 T inh -4.84 (no result: Ec RNAP inh, CD11b adhes inh, Mac1 fbg enh)
Cc1ccc(-c2nnc3n2N=C(c2ccccc2Br)CS3)cc1	Cav3 T inh -4
COc1ccc(/C=C/C(=O)c2ccccc2)cc1COc1ccccc1F	Cav3 T inh -4.2 (no result: Ec RNAP inh, CD11b adhes inh, Mac1 fbg enh)
S=C(Nc1cccc(Cl)c1)Nc1ccccc1Oc1ccccc1	Cav3 T inh -7.23 (no result: Ec RNAP inh, CD11b adhes inh, Mac1 fbg enh)
O=C(Nc1cc(S(=O)(=O)N2CCOCC2)ccc1Cl)C(=O)c1c(-c2ccccc2)cc2ccccn12	none (no result: Ec RNAP inh)
CC(C)C(c1nnnn1C1CCCC1)N1CCCc2ccccc21 (configuration not stated)	Cav3 T inh -3.9 (no result: CD11b adhes inh, Mac1 fbg enh)
COC(=O)Nc1ccc(S(=O)(=O)N2c3ccccc3CCC2C)cc1 (configuration not stated)	Cav3 T inh -7.2, PTK2B oligo ant -3.2
Cc1ccc(C(C(=O)NCc2ccccc2)N(C(=O)c2csnn2)c2cccc3ccccc23)o1 (configuration not stated)	Cav3 T inh -7 (no result: Ec RNAP inh)
COc1ccc(C(=O)Nc2ccc(Cl)c(Cl)c2)c(OC)n1	none
COc1cccc(-c2nc(CS(=O)CC(=O)NCc3ccc4c(c3)OCO4)c(C)o2)c1 (configuration not stated)	Cav3 T inh -5 (no result: PTK2B oligo ant)
COC(=O)Cc1c(C)nc2nc(NCc3cccc([N+](=O)[O-])c3)[nH]n2c1=O	none (no result: Ec RNAP inh)
C=CCn1c(NS(=O)(=O)c2ccccc2)c(S(=O)(=O)c2ccc(C)cc2)c2nc3ccccc3nc21	CD11b adhes inh 95.7 (no result: Ec RNAP inh, Cav3 T inh)
COc1ccc(NC(=O)CSc2ccc(C)cc2)cc1	none (no result: Ec RNAP inh, CD11b adhes inh, Mac1 fbg enh)
O=c1c2ccccc2nc(SCc2ccccc2)n1Cc1ccco1	Cav3 T inh -5.81
COc1cc(/C=C(/C#N)c2nc3ccccc3[nH]2)ccc1OCC(=O)Nc1ccccc1C(C)C	none (no result: Ec RNAP inh, CD11b adhes inh, Mac1 fbg enh)
CC(C)c1cc(C(C)C)c(S(=O)(=O)N2c3ccccc3[C@@]3(Br)C[C@H]4C(=O)N[C@@H](Cc5ccccc5)C(=O)N4[C@@H]23)c(C(C)C)c1	none (no result: Ec RNAP inh, CD11b adhes inh, Mac1 fbg enh, PTK2B oligo ant)
Nc1nc(OCC(F)(F)F)cc(Oc2ccccc2F)n1	PTK2B oligo ant -3.8 (no result: Ec RNAP inh)
O=C(NC1CCCCC1)C(c1ccc2ncccc2c1)N(Cc1ccccc1)C(=O)c1cccs1 (configuration not stated)	PTK2B oligo ant -4.04 (no result: Ec RNAP inh)
CC(C)C(c1nnnn1C1CCCCC1)N1CCCc2ccccc21 (configuration not stated)	none (no result: Ec RNAP inh, CD11b adhes inh, Mac1 fbg enh)
O=C(Nc1cc(Cl)cc(Cl)c1)c1ccc(Cn2c(=O)[nH]c3ccsc3c2=O)cc1	none (no result: Ec RNAP inh, CD11b adhes inh, Mac1 fbg enh, PTK2B oligo ant)
O=C(O)CCCCCn1c(O)c(C=C2N=c3ccccc3=N2)sc1=S	CD11b adhes inh 68.9 (no result: Ec RNAP inh, Cav3 T inh, PTK2B oligo ant)
O=C(NCc1ccc(F)cc1)c1cnn2ccccc12	none (no result: Ec RNAP inh, PTK2B oligo ant)
COCCCNC(=O)CC(NS(=O)(=O)c1ccc(Cl)cc1)c1ccc(OC)cc1 (configuration not stated)	none (no result: Ec RNAP inh)
Cc1nn(Cc2ccc(F)cc2)c(C)c1NC(=O)c1cc(-c2ccc3c(c2)OCO3)on1	none (no result: PTK2B oligo ant)
CSc1ccc(CNc2cccc3ccccc23)cc1	PTK2B oligo ant -4.33 (no result: Ec RNAP inh)
COc1nc(N)c(S(=O)(=O)c2ccccc2)cc1C#N	none (no result: Ec RNAP inh)

Compound activity as filed in PubChem.
